SMILES strings stand for the structures. The panel holds about 83,000 compounds, 20% with a hit somewhere; the sample as a whole holds those more often.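 How to read the values: 0–100, growth inhibition (40 = 60% inhibited); 0, no net growth; -100 to 0, cell death (-40 = 40% of starting cells died; -100 = all dead).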 Unmarked numbers belong to inactive results. The source made the active and inactive calls.

The test system of this assay is SK-MEL-5 melanoma. In words: NCI-60 one-dose screen, 48 h (100 = growth as untreated, 0 = no growth, -100 = all killed). As to conditions: 10 µM unless noted. The protocol:
Growth inhibition of the SK-MEL-5 human tumor cell line is measured as a screen for anti-cancer activity. Cells are grown in 96 well plates and exposed to the test compound for 48 hours. Compounds are tested at a single concentration, which is 10^-5 M for most compounds. The reported endpoint is percent growth (GI% or GIPRCNT), where numbers from 0 - 100% represent growth inhibition, and numbers from -100% - 0 represent cell death. For example, a value of 40 represents 60% growth inhibition. A value of 0 means no net growth occurred over the course of the experiment. A value of -40 indicates 40% of cells at the beginning of the experiment died by the end of the experiment. A value of -100 means all cells are dead at the end of the experiment.
NCI-60 Human Tumor Cell Lines Screen was performed using the standard one-dose NCI protocol, which is described in more detail at https://dtp.cancer.gov/discovery_development/nci-60/default.htm.
Compounds with GIPRCNT values below 10 were considered active. Activity score was based on GIPRCNT using the following formula: […]
Score is 0 for GIPRCNT values of 100 or above, 50 for GIPRCNT values of 0, and 100 for GIPRCNT values of -100.
Regarding `Cc1ccc(N(CSc2ccc(Cl)cc2)CSc2ccc(Cl)cc2)cc1`, the growth is 65.5%.

Take `Cc1c(NCC(=O)Nc2nc3ccccc3[nH]2)c(=O)n(-c2ccccc2)n1C`: the growth was 100%.

On to `Cc1cc(=O)c2c(C)ccc(C)c2[nH]1`, for which the growth was 110%.

On to `O=C1c2ccccc2-c2nnc(-c3ccc(Br)cc3)cc21`, for which the growth is 51.1%.

As for `COc1c(O)c2c3c(c1OC)-c1ccccc1CC3N(S(=O)(=O)c1ccc(C)cc1)CC2` (stereo not given), the growth was 21.8%.

On to `Cc1cc(C)c(S(=O)O)c(C)c1`, for which the growth was 105%.

For the molecule `COc1ccc(/C=C2\SC(=O)N(CN3CCN(c4cc5c(cc4F)c(=O)c(C(=O)O)cn5C4CC4)CC3)C2=O)cc1`, the growth is 97.2%.

Take `CCCCC(=O)N/N=C/c1cc(I)cc(I)c1O`: the growth was 78.9%.

For `CCCCC1COc2cccc3c(SCC(=O)N(C)c4cccc5ccccc45)cc[n+]1c23` (stereo not given), the growth is 98.5%.

Consider `CCCCCCCCCCCC(=O)[O][Sn]([CH2]CCC)([CH2]CCC)[CH2]CCC`, for which the growth is -97.8% (active).

On to `Cc1cc[n+](CCc2ccccc2)cc1`, for which the growth was 92.7%.

For the molecule `FC(F)(F)Oc1ccc2c(c1)C[C@H]1C[C@@H](c3ccoc3)N2O1`, the growth was 115%.

`Nc1nc(N)c(C=Nc2ccc(Br)cc2)c(Nc2ccc(Br)cc2)n1`: the growth is 108%.

As for `COc1ccc(-c2nc(Nc3ccc(F)cc3)nc(Nc3ccc4c(c3)nc(C)n4Cc3ccccc3)n2)cc1`, the growth is 47.1%.

As for `O=c1c2cc(F)ccc2oc2c(NCCNCCO)nc3ccccc3c12`, the growth is 61.6%.

`Cc1ccc(S(=O)(=O)N2CCc3ccc(O)c4c3C2CCc2ccccc2-4)cc1` (stereo not given): the growth is 105%.

As to `COc1cccc(OC(=O)c2ccccc2)c1OC(=O)c1ccccc1`, the growth was 56.9%.

Consider `CCC(=O)Nc1nnc(Cc2ccc(OC)c(OC)c2)s1`, for which the growth was 46.6%.

Take `Cc1ccc(S(=O)(=O)c2ccc3[nH]c(=O)[nH]c(=O)c3c2)cc1`: the growth is 103%.

For `COc1ccc(-c2[nH]ncc2Nc2cc(OC)c(OC)c(OC)c2)cc1`, the growth was -11.3% (active).

For `Cc1nc2cc(Nc3nc(N4CCOCC4)nc(N4CCN(C)CC4)n3)ccc2n1Cc1ccccc1`, the growth is 97.5%.

For `c1ccc2cc(Cn3c(-c4ccc5ccccc5c4)[n+](Cc4ccc5ccccc5c4)c4ccccc43)ccc2c1`, the growth was -97.2% (active).

Consider `O=C(COc1ccc(/C=C2\CSc3ccccc3C2=O)cc1)c1ccc(Cl)cc1`, for which the growth is 116%.

Regarding `COc1cc(/C=N/NC(=O)c2cnn3c2NC(c2ccccc2)C3)ccc1OC1CCCC1` (stereo not given), the growth is 25.6%.

Consider `Cc1oc2c(c1C(=O)N1CC[C@@H](N)C1)C(=O)c1c(c(O)c3ccccc3c1O)C2=O`, for which the growth is 42.7%.

As for `CC(=O)OC[C@H](O)[C@@]1(O)CC[C@H]2[C@@H]3CCC4=CC(=O)CC[C@]4(C)[C@H]3[C@@H](O)C[C@@]21C`, the growth was 101%.

On to `CCOc1ccc(/C=N\N2CCCCCC2)cc1OCC`, for which the growth was 83.1%.

For the molecule `CCN1CCN(c2nc3ccccc3c3c(=O)c4cc(F)ccc4sc23)CC1`, the growth was 82.8%.

On to `O/N=C/c1cccs1`, for which the growth is 103%.

Regarding `OC[C@@H](O)[C@@H](O)CO`, the growth was 104%.

For `COc1ccc(NS(=O)(=O)c2ccc(-c3cnc(C4CC4)o3)cc2)cc1`, the growth was 51.3%.

Regarding `Cc1ccc2nc(NC(=O)CSC(=S)N3CCN(C)CC3)sc2c1`, the growth was 107%.

As to `COc1cccc(C2C3=C(COC3=O)N(CCO)c3cc4c(cc32)OCO4)c1` (stereo not given), the growth is 30.8%.

Consider `COc1cc(Cn2cc(F)c(=O)[nH]c2=O)cc(OC)c1`, for which the growth is 103% [50 µM].

For the molecule `O=S(=O)(Nc1ccc(Cl)c(Cl)c1)c1ccc(-c2cnc(C3CC3)o2)cc1`, the growth is 25%.

For `O=C(N/N=C/c1ccc2c(c1)OCO2)c1cnn2c1NC(c1ccccc1)C2` (stereo not given), the growth is 37.3%.

In the case of `O=C(Nc1nc2ccccc2[nH]1)C(=O)Nc1nc2ccccc2[nH]1`, the growth is 99.2%.

On to `CC(C)(C)CC(C)(C)N(CSc1ccc(Cl)cc1)CSc1ccc(Cl)cc1`, for which the growth was 54.2%.

Consider `COc1ccc2nc(-n3nc(C)cc3C)c(-n3nc(C)cc3C)nc2c1`, for which the growth is 100%.

Regarding `COc1ccc(/C=N\N2CCOCC2)cc1OC1CCCC1`, the growth is 99.3%.

The values above are taken from PubChem BioAssay (NCI).
